Source: ChEMBL document CHEMBL3433997, “St. Jude Leishmania screening dataset” (2016)

Legend:
Type in all cases: functional
[1] = molecular target: Solute carrier family 2, facilitated glucose transporter member 1 (Homo sapiens) (UniProt P11166); experiment: ST_JUDE_LEISH: Cytotoxicity at 2uM final concentration against transgenic Leishmania Mexicana promastigotes LmGLUT1 that are glucose transport deficient and complemented with the human glucose transporter GLUT1. Activity is measured by DNA content using SYBR green in vitro
[2] = molecular target: Hexose transporter 1 (Plasmodium falciparum) (UniProt O97467); experiment: ST_JUDE_LEISH: Cytotoxicity at 2uM final concentration against transgenic Leishmania Mexicana promastigotes LmPfHT that are glucose transport deficient and complemented with the Plasmodium falciparum hexose transporter. Activity is measured by DNA content using SYBR green in vitro
[3] = molecular target: Glucose transporter (Leishmania mexicana) (UniProt O61059); experiment: ST_JUDE_LEISH: Cytotoxicity at 2uM final concentration against transgenic Leishmania Mexicana promastigotes LmGT2 that are glucose transport deficient and complemented with the L. Mexicana glucose transporter 2. Activity is measured by DNA content using SYBR green in vitro

Solute carrier family 2, facilitated glucose transporter member 1 (Homo sapiens), sequence (P11166 whole entry): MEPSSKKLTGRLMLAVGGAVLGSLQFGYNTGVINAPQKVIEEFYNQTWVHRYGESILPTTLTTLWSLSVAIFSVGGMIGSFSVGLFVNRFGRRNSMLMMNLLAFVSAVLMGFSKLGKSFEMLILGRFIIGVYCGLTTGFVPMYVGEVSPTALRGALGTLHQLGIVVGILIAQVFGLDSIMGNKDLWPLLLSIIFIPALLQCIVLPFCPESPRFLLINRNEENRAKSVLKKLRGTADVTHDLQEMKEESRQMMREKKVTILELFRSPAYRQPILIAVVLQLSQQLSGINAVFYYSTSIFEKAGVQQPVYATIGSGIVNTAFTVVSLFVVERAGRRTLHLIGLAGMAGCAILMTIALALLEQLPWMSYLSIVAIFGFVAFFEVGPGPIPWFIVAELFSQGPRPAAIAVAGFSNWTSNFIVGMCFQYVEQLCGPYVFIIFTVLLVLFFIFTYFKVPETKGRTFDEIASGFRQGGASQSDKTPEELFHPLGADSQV

SMILES | inhibition [1] [%] | inhibition [2] [%] | inhibition [3] [%]
O=S(=O)(Nc1cccc(CCN2CCCCC2CCN2CCCC2)c1)c1ccc(-c2ccccc2)cc1 (stereo not given) | 2.86 | -0.3 | -2.73
COc1ccccc1CCNc1nc(C)cc(NCCC(=O)NCCOc2ccccc2)n1 | 5.24 | 7.33 | 2.01
CN1CCN(CCCN(Cc2ccc(-c3cccc(CNC4CCCC4)c3)cc2)C(=O)Nc2ccccc2)CC1 | 9.1 | 3.98 | 5.53
c1cc2c3c(cccc3c1)NC(CCCCCCCCC1=Nc3cccc4cccc(c34)N1)=N2 | 2.66 | 1.67 | 2.28
COc1ccc(OC)c(NC(=O)c2c(-c3c(F)cccc3Cl)noc2C)c1 | 5.12 | 3.64 | 2.52
COc1ccc(Cn2c(Nc3cccc(C(F)(F)F)c3)nc3cc(C(=O)NC4CC4)cnc32)cc1Cl | -1.9 | -0.56 | -3.22
CN(C)[C@@H]1C(O)=C(C(N)=O)C(=O)[C@@]2(O)C(O)=C3C(=O)c4c(O)ccc(C#Cc5ccccn5)c4C[C@H]3C[C@@H]12 | 1.83 | -0.62 | 0.74
CCOc1cc(C(=O)NCc2cc(Cl)cc(Cl)c2)ccc1-c1nc2cc(Cl)ccc2[nH]1 | 1.6 | 2.18 | 1.11
Cc1ccc(CNC(=O)[C@H](CC(C)C)Nc2cc(C)nc(Nc3ccccc3)n2)cc1 | 3.16 | 4.07 | -0.24
CCOc1ccc(-c2nc(NC(=O)Cc3cccc(OC)c3)sc2C)cc1 | 5.17 | 7.92 | -0.61
COC(=O)c1cc(NC(=O)Nc2ccc(Cn3ncc(N4CCCNCC4)c(Cl)c3=O)cc2)cc(C(=O)OC)c1 | 0.7 | 1.45 | 1.92
Cc1cc(C2CCN(CCCCNC(=O)c3ccc(NC(=O)c4ccc(Cl)cc4)cc3)CC2)c(C)cc1OCCN(C)C | 9.34 | 8.76 | 9.76
C=Cc1sc(CNCCCNc2cc(=O)c3ccccc3[nH]2)c(C)c1Br | 0.34 | 0.27 | -0.58
COc1cccc2c(Nc3ccccc3C)nc(Nc3ccccc3C)nc12 | 19.6 | 16.8 | 4.14
CC(C)N1CCN(c2ccc(OCCCCN3CCN(c4cccc(Cl)c4Cl)CC3)c(C(F)(F)F)c2)CC1 | -0.92 | -1.01 | 0.98
Cc1cc(N[C@@H](Cc2ccccc2)C(=O)NCc2cccs2)nc(NCCc2cccnc2)n1 | 1.39 | 1.61 | 1.02
O=C(c1ccc(F)c2ccccc12)N1CCc2cc3nccc(N4CCN5CCC[C@H]5C4)c3cc21 | 3.66 | 1.16 | 0.27
Oc1ccc(Nc2nc(N3CCCC3)c3ccccc3n2)cc1 | 2.69 | 1.64 | -0.61
COc1ccc2c(=NN=Cc3cccnc3)cc(C)[nH]c2c1 | 1.93 | 0.44 | 1.52
N#Cc1ccc(-c2ccc3nc(N4CCCN(C5CCC5)CC4)ccc3c2)cc1 | 6.14 | 7 | 6.34
CCNc1cc(C(=O)N[C@@H](Cc2ccccc2)[C@H](O)CN[C@H](C)c2ccccc2)cc(N2CCCC2=O)c1 | 4.44 | 3.88 | -0.89
CN1CCN(c2ccnc3ccc(NC(=O)Nc4ccc5ccccc5c4)cc23)CC1 | 2.79 | 1.63 | 2.8
OCC1CCN(Cc2ccc(-c3cccc(-c4nc5cc(F)ccc5[nH]4)c3)cc2)CC1 | -1.93 | -1.06 | -1.42
Cc1[nH]c(-c2ccc(F)cc2)cc1C(=O)NC1CCN(Cc2ccccc2)CC1 | 1.59 | 3.23 | -0.98

SMILES | inhibition [1] [%] | inhibition [2] [%] | inhibition [3] [%]
c1ccc(-c2nnc(-c3ccccn3)nc2NC2CCCCC2)cc1 | 80 | 79.8 | 71.2
COc1cccc(NC(=O)Nc2c(-c3cccc(C(F)(F)F)c3)c(C(F)(F)F)nn2C)c1 | 0.7 | 1.76 | 0.37
CN(C)Cc1ccc(-c2cc3ncnc(Nc4ccc(OCc5cccc(F)c5)c(Cl)c4)c3s2)[nH]1 | 3.19 | 2.49 | 1.76
CC(C)N1CCN(C(=O)c2ccc(CNCCCN3CCN(c4cccc(Cl)c4Cl)CC3)s2)CC1 | 1.17 | 1.06 | -0.54
CCN(CC)S(=O)(=O)c1cc(-c2ccc(=O)n(CC(=O)c3ccc(C)cc3)n2)ccc1C | 4.68 | 6.23 | 2.45
Cc1cc(N[C@@H](Cc2ccccc2)C(=O)NCCOc2ccccc2)nc(NCCc2ccc(F)cc2)n1 | 15.1 | 11.7 | 10.1
Cc1noc(C)c1-c1ccc2c(Nc3ccc(C(F)(F)F)cc3)c(C(N)=O)cnc2c1 | 3.49 | 3.21 | -3.02
COc1cccc(-c2nc(Nc3ccncc3)c3ncn(C)c3n2)c1 | 3.21 | 3.6 | 2.65
Cc1cc(N[C@@H](Cc2ccccc2)C(=O)NCCOc2ccccc2)nc(NCCc2cccs2)n1 | 8.11 | 7.52 | 6.47
COc1ccccc1/C=C/C(=O)NC1CCC(CCN2CCc3ccc(-c4cc(C)no4)cc3CC2)CC1 (stereo not given) | 3.11 | 1.2 | 9.56
c1ccc(-c2nc(NCCCn3ccnc3)cc(-c3ccncc3)n2)cc1 | 3.22 | 4.55 | 1.25
N#Cc1cc([N+](=O)[O-])ccc1-n1nc(-c2cccc(Cl)c2)n(Cc2ccco2)c1=S | 1.94 | 1.56 | -3.52
CCN(CC)CCN(Cc1ccc(-c2ccc(C(F)(F)F)cc2)cc1)C(=O)Cn1c(CCc2cccc(F)c2F)nc(=O)c2ccc(C(F)(F)F)cc21 | 1.5 | 1.49 | 1.99
Cc1ccc(S(=O)(=O)NC2CCN(CCNC(=O)Nc3cc(C)nc4ccccc34)C2)cc1 (stereo not given) | 4.78 | 4.12 | 0.31
COc1cc(NC(=O)N2CCOC(CCN3CCC4(CCc5ccccc54)CC3)(c3ccc(Cl)c(Cl)c3)C2)cc(OC)c1OC (stereo not given) | 18.1 | 15.1 | 14.1
O=[N+]([O-])c1ccc(Nc2nc(N/N=C/c3ccc(-c4ccc([N+](=O)[O-])cc4)o3)nc(Nc3ccccc3)n2)cc1 | 0.17 | -3.33 | -5.8
CCC(C)CN1CCCN(c2ccc(NC(=O)c3cccs3)cc2)CC1 (stereo not given) | 1.62 | -0.95 | 5.89
COc1ccc(-c2nc3c(N)nc(N)nc3nc2-c2ccccc2Cl)cc1.COc1ccc(-c2nc3nc(N)nc(N)c3nc2-c2ccccc2Cl)cc1 | 9.91 | 10.5 | 6.97
O=C(/C=C/c1ccc(Cl)c(Cl)c1)NCCCCCCN1CCN(C(=O)Nc2ccc(F)c(Cl)c2)CC1 | 13.8 | 11.5 | 14.1
CC1(C)CC(NC(=O)NC2CCN(Cc3ccccc3)CC2)CC(C)(CNC(=O)NC2CCN(Cc3ccccc3)CC2)C1 (stereo not given) | 5.31 | 5.93 | 1.3
CC(C)(C)c1ccc(CN2CCC(CNC(=O)c3cc(-c4ccccc4C(F)(F)F)cs3)C2)cc1 (stereo not given) | 1.63 | 3.76 | 1.21
COc1cc(Cc2cnc(N)nc2N)cc(OCCCCCC(=O)O)c1OC | 6.91 | 5.78 | 5.12
COc1ccc2nccc([C@@H](O)CN3CCC(NCc4nc5c(F)cccc5[nH]4)CC3)c2c1 | 1.46 | 0.84 | -0.41
Cc1cccc2nc(-c3cccc(-c4ccc(NC(=O)c5cnccc5C(F)(F)F)cc4)c3)[nH]c12 | 1.18 | -0.42 | 3.44

SMILES | inhibition [1] [%] | inhibition [2] [%] | inhibition [3] [%]
C/C(=C\C(=O)NC1CC1)c1ccccc1OCc1ccccc1 | 0.29 | -2.11 | 3.94
Cc1ccc(C(=O)Nc2ccc(F)c(F)c2F)cc1S(=O)(=O)N1CCCCC1 | 4.08 | 3.47 | 0.7
CCOc1c(N2CCN(CCCCNC(=O)c3ccc(NC(=O)c4ccc(Cl)cc4)cc3)CC2)ccc2ccccc12 | 0.72 | 0.48 | 0.9
CO/C(=C\C=C\c1cc2cc(Cl)c(Cl)cc2[nH]1)C(=O)NCCCN1CCN(c2cccc(CCO)c2)CC1 | -0.14 | 1.35 | -0.1
COc1ccccc1-c1sccc1C(=O)NC1(c2cc(Cl)cc(Cl)c2)CCCC1 | 1.22 | 0.95 | 4.85
CCN(CCCN1CCCCC1)c1cc(C)nc(Nc2cccc(C(F)(F)F)c2)n1 | -5.65 | 2.63 | 11
O=C(C=Cc1ccc(Cl)c(Cl)c1)NCCCCCN1CCC(CCNC(=O)c2ccc3c(c2)OCO3)CC1 | 5.94 | 5.12 | 5.57
CC(C)Oc1ccc(CCCON2C(=N)N=C(N)NC2(C)C)cc1 | 20.8 | 28.2 | 19
Cc1cccc2nc(-c3ccc(-c4cccc(NC(=O)Nc5ccccc5)c4)cc3)[nH]c12 | 9.16 | 9.91 | 8.18
O=C(/C=C/c1ccc(Cl)c(Cl)c1)NCCCCCCN1CCCN(C(=O)Nc2ccc(F)c(F)c2)CC1 | 0.72 | 0.44 | 2.39
Cn1cc(C2CCN(CCCCCNC(=O)/C=C/c3ccc(Cl)c(Cl)c3)CC2)c2cc(O)ccc21 | 1.48 | 2.56 | 1.47
N#Cc1ccccc1Sc1ccccc1C(=O)Nc1ccc2ccccc2n1 | 7.84 | 11.5 | 7.12
Cc1nc2nc(N)nc(N)c2c(C)c1Cc1cccc(F)c1 | 2.65 | 1.14 | 0.65
CCCc1cc(N2CCC(N(CC)CC)C2)nc(Nc2ccc(OC)cc2)n1 (stereo not given) | 3.16 | 3.72 | 1.91
O=C(CSc1cccc[n+]1[O-])c1ccc(Cc2ncc(C(F)(F)F)cc2Cl)s1 | 9.45 | 9.48 | 10.7
COc1ccc(NC(=O)/C=C/c2ccccc2Cl)cc1OCCN1CCC(NCc2cccnc2)CC1 | 3.65 | 2.5 | 1.91
CCOC(=O)c1nc2ccc(SC3CCCCC3)cn2c1Br | 1.75 | 0.06 | 5.65
Cc1ccccc1CNC(=O)Nc1cccc(-c2csc(NC(=N)N)n2)c1 | 0.55 | 0.56 | 4.51
CCOc1ccc(-c2nonc2NC(=O)c2ccc(Cl)cc2)cc1OCC | 4.45 | 4.43 | 4.61
COc1ccc(Nc2ncc3c(-c4cccc(NC(=O)Cc5ccc(O)cc5)c4)c[nH]c3n2)cc1OC | 9.41 | 5.77 | 8.19
CC(C)(C)c1ccc(CNC(=O)c2ccc(CNC3CCC(N)CC3)s2)cc1 (stereo not given) | -0.19 | 0.91 | 0.31
CC(NC(C)c1cccc(Cl)c1)C(=O)Nc1cc(C(F)(F)F)ccc1N1CCOCC1 (stereo not given) | 0.88 | 0.48 | -9.9
